LASV entry inh = qHTS for Inhibitors of binding or entry into cells for Lassa Virus; Lassa virus pseudotype entry inhibition, cell reporter; Potency, µM (doses to about 37.9 µM), inactives show at the top dose activity change, negative = inhibition, hits mostly inhibitors; actives 1.2% (n = 300,000); AID 540256, 2011; calls by dose curve; tested in HEK293 cells; further: potency means the concentration at half of the fitted maximal effect; nearly all actives have a fitted effect of over 50% in size
HCMV antiviral = qHTS Assay for inhibitors of the human cytomegalovirus (HCMV); HFF cells, HCMV-luciferase reporter, 72 h; hits give low values; activity change, negative = inhibition, % at 57.5 µM; actives 4.5% (n = 410,000); AID 1259415, 2018; in the data active means activity change below about -60%; inconclusive means no clear call, values can overlap the other calls; inactive means above about -39%
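HFF cells seeded 16 h at 37C, treated with compounds, infected with luciferase-reporter HCMV at MOI 1 PFU/cell; luciferase read at 72 h post infection, normalized to buffer-only and Salinomycin controls.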
Giardia FBPA inh = qHTS Assay for Inhibitors of Fructose-1,6-bisphosphate Aldolase from Giardia Lamblia. Potency, µM (series often up to 59.6 µM), without a hit: at the top dose activity, negative = inhibition, actives largely listed as inhibitors. purified Giardia FBPA. actives 0.71% (n = 290,000). A8B2U2. AID 2451, 2010; further: potency means the concentration at half of the fitted maximal effect; nearly all actives have a fitted effect of over 55% in size
Target sequence (A8B2U2 whole entry, looked up): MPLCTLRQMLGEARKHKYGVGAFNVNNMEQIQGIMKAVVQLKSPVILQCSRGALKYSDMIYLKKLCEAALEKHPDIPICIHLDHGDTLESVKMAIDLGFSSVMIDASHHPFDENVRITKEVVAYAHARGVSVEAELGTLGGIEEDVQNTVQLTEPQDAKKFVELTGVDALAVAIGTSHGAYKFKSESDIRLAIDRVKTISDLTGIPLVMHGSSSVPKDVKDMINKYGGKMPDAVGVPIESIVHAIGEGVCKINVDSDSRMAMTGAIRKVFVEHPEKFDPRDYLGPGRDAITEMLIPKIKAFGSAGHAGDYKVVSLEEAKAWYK
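Giardia FBPA (40 nM reagent) was preincubated 10 min at RT with compound (up to 57.5 uM final), then substrate plus GAPDH/TPI/NAD/arsenate coupling system with diaphorase/resazurin was added; resorufin fluorescence (525/598 nm) was read after 20 min.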
Marburg entry inh = qHTS for inhibitors of binding or entry into cells for Marburg Virus; Marburg virus pseudotyped entry inhibition, cell reporter; Potency, µM (top dose mostly 37.8 µM), inactives show at the top dose activity change, negative = inhibition, actives largely listed as inhibitors; actives 1.8% (n = 300,000); calls by dose curve; tested in HEK293 cells; further: potency means the concentration at half of the fitted maximal effect
HCV inhibitor = qHTS Assay for Inhibitors of Hepatitis C Virus (HCV); Huh7.5.1 HCVcc-Cre infection, luciferase reporter, 44 h; Potency, µM (highest dose often 41.8 µM), for inactives: top-dose activity change, negative = inhibition, hits mostly inhibitors; actives 3.4% (n = 340,000); AID 651820, 2012; further: potency means the concentration at half of the fitted maximal effect
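Cells seeded at 1,000/well and cultured 4 h, then compounds added followed by HCVcc-Cre virus (~0.5 moi). After 44 h further culture, luciferase substrate was added, plates held 15 min at room temperature, and luminescence read for 15 sec.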
FMDV antiviral = High Throughput Screening for Foot and Mouth Disease Virus Antivirals; FMDV antiviral cell-based qHTS; Potency, µM (top dose mostly 57.9 µM), for inactives: at the highest dose activity change, negative = inhibition, hits mostly inhibitors; actives 1.2% (n = 410,000); calls by dose curve; tested in HEK293T cells; further: read-out not given here; potency means the concentration at half of the fitted maximal effect; nearly all actives have a fitted effect of over 45% in size
* hit, by the source's call; ? = inconclusive; . = no result shown; [ ] = remark or other dose. The list is not random: actives were taken first. Their share in the collection is about 8.3%. Unless noted, the call rests on the fitted dose curve; in most records, active means well fitted curve in the direction sought with a large enough effect; inconclusive means small, poorly fitted or top-dose-only effect, or another doubt; inactive means no such curve, though single readings can be large; an effect the other way counts as inactive or inconclusive. On the % scale 0 is the no-effect control and ±100 the full control effect.

SMILES	LASV entry inh	HCMV antiviral	Giardia FBPA inh	Marburg entry inh	HCV inhibitor	FMDV antiviral
CCOc1cc(C=C(C(=O)OC)C(=O)OC)ccc1OCc1ccc([N+](=O)[O-])cc1	3.5µM*	158	-7%	2.8µM*	7.9µM*	?
CCn1cnc2c(Nc3cccc(Cl)c3)nc(N[C@@H]3CCCC[C@H]3N)nc21	.	.	.	6.3µM*	.	.
COc1ccc(-c2cc3ccccc3oc2=O)cc1NC(=O)c1ccc(Br)o1	8%	-26	-2%	?	16%	17%
Cc1ccc(-c2cc(NC(=O)CCl)n(-c3ccccc3)n2)cc1	-18%	-97*	-25%	-25%[46.1 µM]	?	22µM*
CCCSC1=NC2(CCN(C(=O)NC3CCCCC3)CC2)N=C1c1ccc(Cl)cc1	-3%[46.1 µM]	9	.	.	.	-4%
C/C(=N\Nc1cc(C)nc(-c2ccccc2)n1)c1cccc([N+](=O)[O-])c1	.	-2	-8%	.	?	?
Oc1cc(-c2nc3ccccc3s2)cc2c1OCCN(Cc1cccn1-c1ncccn1)C2	.	.	.	.	.	37%
Cc1ccc(-c2nn(-c3ccccc3)cc2CNCc2ccccc2)cc1	?	-38	-7%	?	11µM*	41%
COc1ccccc1C1CC(=O)Nc2cc(C)c(C)cc21 (centres undefined)	?	-5	3%	?	?	-13%
CCc1noc(-c2ccc(N(C)Cc3ccc(OC)cc3)c([N+](=O)[O-])c2)n1	7%[46.1 µM]	-7	.	7%[46.1 µM]	.	-26%
COC(=O)c1cc2c(n1S(=O)(=O)c1ccc(C)cc1)C(=O)C(=O)c1[nH]cc(C(=O)OCc3ccccc3)c1-2	2.8µM*	.	.	?	?	11µM*
O=C(COc1ccccc1)Nc1cccc(S(=O)(=O)N2CCCC2)c1	?	-8	.	3%	-26%	-4%
Cc1cc(C(=O)Nc2ccccc2-c2nc(CNC(=O)c3ccc(F)cc3F)c(C)o2)c(C)o1	.	.	.	.	.	-2%
COc1ccc(OC)c(CN2CCOc3ccc(CN4CCC(O)(c5cccnc5)CC4)cc3C2)c1	.	.	.	.	.	0%
CCCCCCCCCCCCCCCCOC[C@H](COP(=O)([O-])OCC[N+](C)(C)C)OC(=O)NC	.	.	7%	.	.	-10%[6.7 µM]
CCCCN(Cc1cccs1)S(=O)(=O)c1ccc(-c2ccc(=O)[nH]n2)s1	0%[46.1 µM]	-68*	-2%	-3%[46.1 µM]	-22%	9%
CN(Cc1ccccc1)C(=O)[C@H](Cc1ccc2ccccc2c1)NC(=O)[C@@H]1C[C@@H](O)CN1C(=O)c1cn(C)c2ccccc12	.	.	-2%	.	.	28%
OC1(c2ccc3c(c2)CN(Cc2ccco2)CCO3)CCN(c2ccccc2F)CC1	.	.	.	.	.	-14%
O=C1[C@@H]2[C@H]3[C@H](O)[C@H](O)C/C(=N/OCc4ccccc4)[C@@H]3CC[C@H]2C(=O)N1c1ccc(F)cc1F	.	.	-1%[12.9 µM]	?	.	.
COc1ccccc1C(=O)N/C(=N/c1nc(C)cc(C)n1)Nc1ccccc1	-9%[46.1 µM]	87	2%	?	8.9µM*	-20%
Cc1cc(N2CCN(C(=O)c3ccoc3)CC2)n2nc(-c3ccccc3)cc2n1	.	-8	.	.	.	?
CC(=O)c1sc(-c2ccccc2)cc1N	?	19	1%	2%[46.1 µM]	8.9µM*	13%
O=C(Nc1cccc(S(=O)(=O)N2CCOCC2)c1)c1ccc(Cl)c([N+](=O)[O-])c1	3%[46.1 µM]	16	-5%	?	?	40µM*
COC(=O)N1CCC2(CC1)CCN(C(c1ccccc1)c1ccccc1)CC2	.	.	7%	.	.	-19%
O=C1[C@H]2[C@H]3[C@H](O)[C@H](O)C/C(=N/OCc4ccccc4)[C@@H]3CC[C@@H]2C(=O)N1C[C@@H]1CCCO1	.	.	-7%[12.9 µM]	6%[14.2 µM]	.	.
SMILES	LASV entry inh	HCMV antiviral	Giardia FBPA inh	Marburg entry inh	HCV inhibitor	FMDV antiviral
Cc1ccc2c(c1)c(=O)c1ccccc1n2CCCC(=O)Nc1ccc(Cl)c(Cl)c1	-11%[46.1 µM]	-37	.	.	.	0%
COc1ccc(-n2c(-c3ccco3)nc3c(cnn3-c3ccc(Cl)cc3)c2=O)cc1	?	?	.	?	.	-4%
CC(=O)c1cn(CC(=O)Nc2ccccc2F)c2ccccc12	?	-12	8%	?	11µM*	0%
Cc1cc(C)cc(CN2CCOc3ccc(CN4CCC(O)(c5cccnc5)CC4)cc3C2)c1	.	.	.	.	.	-19%
CN1C(=O)c2ccccc2Sc2ccc(NC(=O)COc3ccccc3)cc21	?	-63*	.	.	.	-23%
Cc1ccc(NC(=O)c2csc(-c3ccccc3)c2C)cc1	6.5µM*	-13	2%	13µM*	-2%	?
Clc1ccc(-c2nc3ccccn3c2CN2CCCCC2)cc1	.	-77*	-2%	.	-28%	?
COc1ccccc1C1CCN(C(=O)c2ccccc2)CC1	.	64	2%	.	-8%	-23%
FC(F)(F)c1nc2ccccc2n2c(-c3ccc(Cl)cc3Cl)nnc12	15%	40	3%	4%	4%	-8%
C=CC[C@@H](CC(=O)N(CCO)Cc1ccccc1)C(=O)NC[C@@H](OC(=O)[C@@H](CC=C)Cc1ccc(F)cc1)c1ccccc1	.	3	.	.	?	?
Cc1cn(C)c(CC(=O)Nc2cccc(Cl)c2C)c1C(=O)O	7%[46.1 µM]	8	.	.	.	-6%
CCCCCOC(=O)[C@H](C)c1c(C)[nH]c(=S)[nH]c1=O	.	.	.	4%	.	.
COc1ccc([N+](=O)[O-])c(S(=O)(=O)c2ccc(Cl)cc2)n1	?	-100*	-4%	4.5µM*	?	13µM*
Oc1ccccc1N=Nc1ccccc1O	.	-99*	6%	.	0.89µM*	56%
Fc1ccccc1/C=N/Nc1nc(-c2ccccn2)nc2ccccc12	.	.	5%	.	.	.
O=S1(=O)C2CC3OC2(CC3c2ccc(F)cc2)CN1Cc1ccc(Cl)cc1 (centres undefined)	.	.	0%	.	.	.
Cc1cc(NC(=O)c2cnn3c(C(F)(F)F)cc(-c4ccccc4)nc23)no1	-14%	-37	4%	?	7.1µM*	.
Clc1ccc(OCCn2c(-c3ccco3)nc3ccccc32)cc1	8%	-75*	-7%	-16%	-22%	-29%
COc1ccc2cc3cc(C(=O)N4CCN(Cc5ccc6c(c5)OCO6)CC4)oc3nc2c1	?	-39	0%	?	?	22µM*
COc1cccc2c1C(=O)c1c(O)c3c(c(O)c1C2=O)CC(O)(C(C)=NO)CC3OC1CC(N)C(O)C(C)O1 (centres undefined)	?	-100*	.	?	?	25%
C(=N\Nc1nc(N2CCCC2)nc(N2CCCC2)n1)/c1ccncc1	-19%	-8	0%	1%[46.1 µM]	?	-13%
COc1ccc(OC)c(Nc2c3ccccc3nc3ccccc23)c1	?	-71*	-5%	6.3µM*	?	?

Screening results deposited in PubChem by National Center for Advancing Translational Sciences (NCATS).
